Assay outcomes as filed in PubChem BioAssay.
In the library only some 13% were active in any assay of this set; here they are far more common.
HCV inh – qHTS Assay for Inhibitors of Hepatitis C Virus (HCV); AID 651820, 2012; 340,000 tested, 3.4% active; Huh7.5.1 HCVcc-Cre infection, luciferase reporter, 44 h; Potency, µM (doses to about 41.8 µM), usual class: inhibitors; active means well fitted inhibition curve with a large enough effect; inconclusive means small, poorly fitted or top-dose-only effect, or another doubt; inactive means no such curve, though single readings can be large or run the other way
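A cell-based infection assay in which seeded cells (1,000 per well) receive test compound after 4 h, are inoculated with HCVcc-Cre at approximately 0.5 moi, and are incubated 44 h before luminescence detection.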
FMDV inh – High Throughput Screening for Foot and Mouth Disease Virus Antivirals; FMDV antiviral cell-based qHTS; Potency, µM (series often up to 57.9 µM), actives largely listed as inhibitors; 410,000 tested, 1.2% active; calls by dose curve; tested in HEK293T cells; further: read-out not given here; nearly all actives have a fitted effect of over 45% in size
LASV entry inh – qHTS for Inhibitors of binding or entry into cells for Lassa Virus; Potency, µM (highest dose often 37.9 µM), hits mostly inhibitors; 300,000 tested, 1.2% active; Lassa virus pseudotype entry inhibition, cell reporter; calls by dose curve; tested in HEK293 cells; further: nearly all actives have a fitted effect of over 50% in size
CHX counter – Cycloheximide Counterscreen for Small Molecule Inhibitors of Shiga Toxin. cell reporter, cycloheximide protein synthesis inhibition counterscreen. max response, %. 300,000 tested, 12% active. AID 2314, 2010; in the data active means max response mostly above about 13%, no sharp cut-off; inactive means mostly below about 14%; further: read at 38.3 µM for the half of the compounds with a filed dose
MARV entry inh – qHTS for inhibitors of binding or entry into cells for Marburg Virus; Potency, µM (top dose mostly 37.8 µM), usual class: inhibitors; AID 540276, 2011; Marburg virus pseudotyped entry inhibition, cell reporter; 300,000 tested, 1.8% active; calls by dose curve; tested in HEK293 cells
Shiga toxin inh – A qHTS for Small Molecule Inhibitors of Shiga Toxin; 290,000 tested, 9.2% active; inhibition, % at 38.7 µM; Vero cells, Shiga toxin protein synthesis inhibition reporter; in the data active means inhibition mostly above about 28%, no sharp cut-off; inactive means mostly below about 43%
Each line names hits and unclear results; the compound was inactive in the other large screens.

CCCCSc1ccc(NC(=O)c2cccnc2)cc1	CHX counter 14
Cc1c(N2C(=O)/C(=C\C3CC=CCC3)SC2=S)c(=O)n(-c2ccccc2)n1C (stereo not drawn)	FMDV inh 25µM, MARV entry inh inconclusive
CCN1CCN(CC(=O)Nc2cc(C)on2)CC1	none
Cc1sc(NC(=O)/C=C/c2ccc3c(c2)OCO3)nc1-c1ccccc1	HCV inh inconclusive, FMDV inh 6.3µM, LASV entry inh inconclusive, MARV entry inh inconclusive
COc1cccc(CNC(=O)c2cc3oc4ccccc4c3n2C)c1OC	HCV inh inconclusive, LASV entry inh 5.6µM, MARV entry inh inconclusive
CCCc1cc(C(=O)NC2CCCC2)no1	CHX counter 41, Shiga toxin inh 86 (no result: LASV entry inh, MARV entry inh)
COc1ccc(NC(=O)c2sc(SCc3ccccc3)nc2N)cc1	LASV entry inh inconclusive, CHX counter 22
Cc1cc(O)c(C(=O)/C=C/c2ccccc2O)c(=O)o1	FMDV inh inconclusive (no result: LASV entry inh, MARV entry inh)
Cc1nn(Cc2c(F)c(F)c(F)c(F)c2F)c(C)c1NC(=O)c1ccc(COc2ccccc2Cl)cc1	none
C=C(C)CSc1nnc([C@H](CCSC)NC(=O)OC(C)(C)C)o1	none
COc1ccc(O)c(/C=N/Nc2nc(Nc3ccccc3)nc(-n3nc(C)cc3C)n2)c1	HCV inh inconclusive, LASV entry inh 13µM, MARV entry inh inconclusive
CC1CCC(NC(=O)c2[nH]c(C(F)(F)F)nc2-c2ccccc2)CC1 (stereo not drawn)	none (no result: HCV inh, LASV entry inh, CHX counter, MARV entry inh, Shiga toxin inh)
O=C(NCc1ccccc1)c1cc(-c2cccc(O)c2)on1	HCV inh inconclusive, CHX counter 25.0, Shiga toxin inh 60.9 (no result: LASV entry inh, MARV entry inh)
COc1ccc(S(=O)(=O)Nc2ccc3c(c2)C(=O)N([C@H](C)CO)C[C@H](C)[C@@H](CN(C)C(=O)Nc2c(C)noc2C)OCCCC[C@H](C)O3)cc1	none (no result: HCV inh, LASV entry inh, CHX counter, MARV entry inh, Shiga toxin inh)
COc1cc(CN2CCC(C)CC2)ccc1OCc1ccccc1	none (no result: LASV entry inh, MARV entry inh)
COc1ccc(CC(=O)Nc2nc(-c3ccccc3)c(C(C)=O)s2)cc1OC	HCV inh 13µM, LASV entry inh inconclusive, MARV entry inh 11µM
COc1cccc(-c2cnc(C(O)c3cc(Cl)cc(Cl)c3)[nH]2)c1 (stereo not drawn)	none (no result: HCV inh, LASV entry inh, CHX counter, MARV entry inh, Shiga toxin inh)
CNCC(O)c1cccc(O)c1 (stereo not drawn)	none (no result: HCV inh, LASV entry inh, CHX counter, MARV entry inh, Shiga toxin inh)
Cc1ccc(C(=O)Oc2ccc(N3C(=O)CCC3=O)c(C)c2)cc1	MARV entry inh inconclusive
COc1ccc(OC)c(NC(=O)c2cc3ccccc3o2)c1	HCV inh inconclusive, CHX counter 27.0
CCOn1c(=O)c(-c2ccccc2)[n+]([O-])c2ccccc21	MARV entry inh inconclusive
CCOC(=O)c1ccccc1NC(=O)Nc1ccc(OC)c(OC)c1	none
COc1ccc(-c2nc3c(n2O)CCc2c-3no[n+]2[O-])cc1	CHX counter 13.3 (no result: LASV entry inh, MARV entry inh)
CCOc1cc(-c2nc(-c3ccncc3)no2)cc(OCC)c1OCC	none
CCOC(=O)c1oc2ccc(Cl)cc2c1NC(C)=O	none (no result: LASV entry inh, MARV entry inh)
COC(=O)N/N=C/C1=CCC2CC1C2(C)C (stereo not drawn)	none
Cc1ccc(C(=O)Nc2nnc(C3CCCCC3)s2)o1	LASV entry inh inconclusive, CHX counter 21, MARV entry inh inconclusive, Shiga toxin inh 90
CCN1CCN(Cc2ccc(NC(=O)c3ccc(C)c(NC(=O)c4nccnc4N)c3)cc2C(F)(F)F)CC1	HCV inh 10µM (no result: LASV entry inh, MARV entry inh)
O=C(c1cccs1)N1N=C(c2ccccc2)CC1c1ccccc1O (stereo not drawn)	MARV entry inh inconclusive
OC1CCC(NC(=S)Nc2ccc(SC(F)F)cc2)CC1 (stereo not drawn)	CHX counter 36.0, MARV entry inh inconclusive, Shiga toxin inh 75.0
CCOC(=O)c1cccc(NC(=O)c2cccnc2)c1	none
Fc1ccc(/C=N/N2CCOCC2)c(F)c1	CHX counter 21 (no result: LASV entry inh, MARV entry inh)
Cc1cc(C)c2nc(N3CCCN(C(=O)c4ccco4)CC3)c(C#N)cc2c1	HCV inh inconclusive
O=C(CSc1ccccc1C(=O)N1CCCCC1)NCC1CCCCC1	none (no result: LASV entry inh, MARV entry inh)
O=C(CN1CCCC1c1cccs1)Nc1cccc(S(=O)(=O)N2CCCC2)c1 (stereo not drawn)	HCV inh 10µM (no result: LASV entry inh, CHX counter, MARV entry inh, Shiga toxin inh)
COc1cc(/C=N/NC(=O)CCN2CCN(C)CC2)cc2c1OCO2	none (no result: HCV inh)
COc1ccc(Nc2nc(N)nc(CSC(=S)N3CCCCC3C)n2)cc1 (stereo not drawn)	HCV inh inconclusive, LASV entry inh 7.08µM, CHX counter 28.1, MARV entry inh inconclusive, Shiga toxin inh 65.1
COc1ccccc1CNc1ccnc(-c2ccccc2OC)n1	none (no result: HCV inh, LASV entry inh, CHX counter, MARV entry inh, Shiga toxin inh)
CCCCCn1c(=O)[nH]c2cc(C(=O)NC(C)CC)ccc2c1=O (stereo not drawn)	none (no result: HCV inh, CHX counter, Shiga toxin inh)
CC(=O)Nc1cccc(OCc2cnc(Cl)s2)c1	none (no result: LASV entry inh, MARV entry inh)
Cc1cc(C)nc(Nc2ccc(Br)cc2C(=O)O)n1	MARV entry inh inconclusive
CCNS(=O)(=O)c1ccc(NC(=O)c2cccnc2)cc1	none
COc1ccccc1Nc1ccc([N+](=O)[O-])cn1	CHX counter 21, MARV entry inh inconclusive
CCCCCCCCCCCCN1[C@@H](CC(=O)O)c2cc(C(F)(F)F)ccc2S1(=O)=O	none (no result: LASV entry inh, CHX counter, MARV entry inh, Shiga toxin inh)
Nc1ccc2nc3c(=O)n(C4CCCCC4)c(=O)[nH]c3nc2c1	CHX counter 40, Shiga toxin inh 78 (no result: LASV entry inh, MARV entry inh)
COCCNC(=O)CN1CCC(NC(=O)c2ccco2)CC1	CHX counter 22.5
CCCn1c2ccccc2c2cnn(CC(=O)NCCCN3CCCCC3)c(=O)c21	FMDV inh inconclusive (no result: MARV entry inh)
O=C(C1COc2ccccc2O1)N(Cc1cccnc1)c1nc2c(F)cccc2s1 (stereo not drawn)	none (no result: HCV inh, CHX counter, MARV entry inh, Shiga toxin inh)
CCOC(=O)c1cccc(NC(=O)c2cnc3ccccc3n2)c1	HCV inh inconclusive, CHX counter 35
COC(=O)c1c(NC(=O)/C=C/c2ccc3c(c2)OCO3)sc(C)c1C	none
O=C(NC(=S)NCCSc1ccccc1)c1cccnc1	CHX counter 27.3, MARV entry inh inconclusive, Shiga toxin inh 36.8
COc1ccc(NC(=O)c2oc3ccccc3c2NC(=O)c2ccco2)cc1	HCV inh inconclusive, CHX counter 47.2, MARV entry inh inconclusive, Shiga toxin inh 35.1
CCCNC[C@H](O)COc1ccccc1C(=O)CCc1ccccc1	MARV entry inh 7.08µM (no result: HCV inh, FMDV inh, LASV entry inh, CHX counter, Shiga toxin inh)
C#CCSc1nnc(-c2ccc(O)cc2)o1	LASV entry inh inconclusive, CHX counter 53, MARV entry inh inconclusive, Shiga toxin inh 62
O=S(=O)(NCc1ccncc1)c1ccc(S(=O)(=O)NCC2CCCO2)cc1 (stereo not drawn)	HCV inh 13µM, LASV entry inh inconclusive, MARV entry inh inconclusive (no result: FMDV inh)
COc1cc(/C=N/NC2=NC(C)(C)Cc3ccccc32)cc(OC)c1OC	none
Cc1ccc(-c2cnc(C(O)c3cc(F)cc(Cl)c3)[nH]2)cc1 (stereo not drawn)	none (no result: HCV inh, LASV entry inh, CHX counter, MARV entry inh, Shiga toxin inh)
CCC(C)c1ccc(NC(=O)c2ccco2)cc1 (stereo not drawn)	CHX counter 26 (no result: LASV entry inh, MARV entry inh)
